Results taken from PubChem BioAssay (NCI).
Compounds without any hit were thinned out: in the full panel of roughly 83,000, 20% have a hit.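 Testing used 96-well plates and a 48-hour single-concentration exposure. Example: -40 means 40% of the starting cells died.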 Calls of active or inactive are those of the source. Rule for the calls: active = growth percent below 10; inactive = the rest.

What was measured:
Assay in all cases: NCI-60 one-dose screen, 48 h (100 = growth as untreated, 0 = no growth, -100 = all killed)
Settings in all cases: 10 µM unless noted
T-47D breast = system: T-47D breast
BT-549 breast = system: BT-549 breast
MDA-MB-435 melanoma = system: MDA-MB-435 melanoma
SW-620 colon = system: SW-620 colon
MCF7 breast = system: MCF7 breast
HCT-116 colon = system: HCT-116 colon
HCC-2998 colon = system: HCC-2998 colon
KM12 colon = system: KM12 colon

Measured: growth

CC(=O)n1nc(C(=O)OC(C)C)c2cc(C)c(C)cc21
inactive: T-47D breast 88.7% | BT-549 breast 98.2% | MDA-MB-435 melanoma 98.6% | SW-620 colon 98.8% | MCF7 breast 90.8% | HCT-116 colon 83.8% | HCC-2998 colon 105% | KM12 colon 105%

O=C1/C(=C/c2ccc(F)cc2)COc2ccc(O)c(O)c21
inactive: MCF7 breast 17.7% | HCC-2998 colon 19.9%
active: T-47D breast 4.43% | BT-549 breast 3.57% | MDA-MB-435 melanoma 1.65% | SW-620 colon -44.8% | HCT-116 colon -3.28% | KM12 colon 1.7%

CCOC(=O)CSc1ncnc2c1c(-c1ccccc1)c(-c1ccccc1)n2-c1ccc(C)cc1
active: T-47D breast 9.51%
inactive: BT-549 breast 61.8% | MDA-MB-435 melanoma 74.2% | SW-620 colon 81.2% | MCF7 breast 52.5% | HCT-116 colon 53.5% | HCC-2998 colon 75.8% | KM12 colon 50.2%

O=C(Cn1c(=O)sc2nc3ccccc3nc21)Nc1ncc(Cc2cccc(Cl)c2Cl)s1
inactive: T-47D breast 81.6% | BT-549 breast 100% | MDA-MB-435 melanoma 101% | SW-620 colon 100% | MCF7 breast 91.6% | HCT-116 colon 102% | HCC-2998 colon 101% | KM12 colon 99.9%

CCN(CC)CCOc1ccc(C(=C(C)c2ccc(Cl)cc2)c2ccc(OCCN(CC)CC)cc2)cc1
active: T-47D breast -66.4% | BT-549 breast -50.6% | MDA-MB-435 melanoma -95.1% | SW-620 colon -75.6% | MCF7 breast -76.5% | HCT-116 colon -94.1% | HCC-2998 colon -91.2% | KM12 colon -79%

CC1(C)c2[nH]c3ccccc3c2C[C@]2(C)[C@H]3CC=C4[C@@H]5C[C@@](C)(C(N)=O)CC[C@]5(C)CC[C@@]4(C)[C@]3(C)CC[C@@H]12
inactive: BT-549 breast 58.7% | MDA-MB-435 melanoma 59.3% | SW-620 colon 61.2% | MCF7 breast 29.3% | HCT-116 colon 40.9% | HCC-2998 colon 69.6% | KM12 colon 58.2%
active: T-47D breast 9.07%

Cc1ccc(-c2nc(N3CCNCC3)c3oc(-c4ccccc4)nc3n2)cc1
active: T-47D breast -57.8% | MDA-MB-435 melanoma -81% | SW-620 colon -55.1% | MCF7 breast -74.6% | HCT-116 colon -71% | HCC-2998 colon -61.1% | KM12 colon -89.1%
inactive: BT-549 breast 85.1%

CCOC(=O)c1c2c(n3ccc(C)cc13)C(=O)c1ccccc1C2=O
inactive: T-47D breast 92.7% | BT-549 breast 77.2% | MDA-MB-435 melanoma 108% | SW-620 colon 89.2% | MCF7 breast 82.5% | HCT-116 colon 76.5% | HCC-2998 colon 101% | KM12 colon 94.1%

O=C1Nc2ccc(Br)cc2/C1=N/c1n[nH]c(=S)s1
inactive: T-47D breast 94.6% | BT-549 breast 121% | MDA-MB-435 melanoma 101% | SW-620 colon 97.1% | MCF7 breast 91.7% | HCT-116 colon 103% | HCC-2998 colon 97.5% | KM12 colon 95.5%

COc1ccc(C(=O)Nc2cccc(C3CC(=O)c4c(cc(OC)c(OC)c4OC)O3)c2)cc1 (configuration not stated)
inactive: BT-549 breast 34.7% | SW-620 colon 27.3% | MCF7 breast 15.2% | HCT-116 colon 10.9% | HCC-2998 colon 64.9% | KM12 colon 13.8%
active: T-47D breast 7.66% | MDA-MB-435 melanoma -47.3%

O=C(CSc1nc2sc3c(c2c(=O)n1-c1ccccc1)CCCCC3)N/N=C/c1ccc(F)cc1
active: HCT-116 colon -26.2%
inactive: T-47D breast 16.9% | BT-549 breast 48.4% | MDA-MB-435 melanoma 70% | SW-620 colon 53% | MCF7 breast 26.8% | HCC-2998 colon 106% | KM12 colon 42.6%

CCOC(=O)c1cc(-c2ccc([N+](=O)[O-])cc2)n(-c2ccc(C(=O)O)c(O)c2)c1C
inactive: T-47D breast 38.2% | BT-549 breast 95.7% | MDA-MB-435 melanoma 50.6% | SW-620 colon 93.2% | MCF7 breast 53.9% | HCT-116 colon 49.4% | HCC-2998 colon 98.9% | KM12 colon 86.8%

CC(C)N1CN2C(=S)NC3C2N(C1)C(=S)N3C (configuration not stated)
inactive: T-47D breast 92.4% | BT-549 breast 124% | MDA-MB-435 melanoma 104% | SW-620 colon 101% | MCF7 breast 93% | HCT-116 colon 105% | HCC-2998 colon 113% | KM12 colon 94.4%

COc1ccc(C(=O)Nc2ncc(Cc3cccc(Cl)c3)s2)cc1OC
inactive: BT-549 breast 50.7% | SW-620 colon 27.4% | MCF7 breast 11% | HCT-116 colon 27.2% | HCC-2998 colon 16.9% | KM12 colon 18%
active: T-47D breast 3.79% | MDA-MB-435 melanoma 0.543%
